Reference: PubChem BioAssay (NCATS)
Records with an inconclusive call do not appear. Calls of active or inactive are those of the source. Unless noted, calls come from the whole dose curve; as a rule, active = well fitted curve in the direction sought with a large enough effect; inconclusive = small, poorly fitted or top-dose-only effect, or another doubt; inactive = no such curve, though single readings can be large; an effect the other way counts as inactive or inconclusive.

Tests used:
[1] = qHTS profiling of the MIPE4 collection as inhibitors of Plasmodium falciparum (3D7) proliferation (AID 743344; call rule not given here;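 note: scaled between DMSO vehicle wells and 0.29 µM artemisinin as full inhibition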); settings: P. falciparum 3D7 in erythrocytes, SYBR Green DNA fluorescence, 72 h; at 28.5 µM unless noted
Procedure, shortened: (§1)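 Parasite DNA was quantified by SYBR Green I fluorescence (ex 485, em 535 nm) after overnight lysis in saponin/Triton buffer at room temperature. Cultures at 0.3% parasitemia and 2.5% hematocrit were first exposed to compound for 72 h at 37 C; signals were normalised to artemisinin (0.29 uM) and vehicle wells.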

[2] = qHTS profiling of the MIPE4 collection as inhibitors of Plasmodium falciparum (DD2) proliferation (AID 743345; call rule not given here); settings: P. falciparum Dd2 in erythrocytes, SYBR Green DNA, 72 h; at 28.5 µM unless noted
Procedure, shortened: as §1

[3] = qHTS profiling of the MIPE4 collection as inhibitors of Plasmodium falciparum (DD2) proliferation (Rep 2) (AID 743346; call rule not given here); settings: P. falciparum Dd2 in erythrocytes, SYBR Green DNA, 72 h; at 28.5 µM unless noted
Procedure, shortened: as §1

[4] = qHTS profiling of the MIPE4 collection as inhibitors of Plasmodium falciparum (HB3) proliferation (AID 743347; call rule not given here;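 note: plate controls were DMSO vehicle wells for no effect and artemisinin wells for full effect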); settings: P. falciparum HB3 in erythrocytes, SYBR Green DNA, 72 h; at 28.5 µM unless noted
Procedure, shortened: as §1

[5] = High-throughput drug toxicity screening in the BPDCN cell line Gen2.2 (AID 1224824; call rule not given here;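 note: cells exposed to compounds for 48 h before reading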); settings: Gen2.2 BPDCN cells; at 45.8 µM (top of the series) unless noted
Procedure, shortened: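 Gen2.2 cells, 500 per well in phenol red-free RPMI with 10% FBS, exposed to compounds 48 h at 37 C, 5% CO2; viability by CellTiter-Glo luminescence. Percent activity scaled to DMSO (100%) and 9.2 uM bortezomib final (0%).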

[6] = High-throughput drug toxicity screening in the BPDCN cell line Cal-1 (AID 1224825; call rule not given here); settings: Cal-1 BPDCN cell viability, qHTS; at 45.8 µM (top of the series) unless noted
Procedure, shortened: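 CellTiter-Glo luminescence after 48 h compound exposure; percent activity scaled with DMSO as 100% and bortezomib (9.2 uM final) as 0%. Cal-1 cells seeded at 500/well in RPMI, 10% FBS, no phenol red.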

[7] = qHTS assay for measurement of the activity of small molecule inhibitors on Zika virus induced Caspase-3 activity in human iPSC derived neural progenitor cells (hNPCs) (AID 1224857); note: nearly all actives have a fitted effect of over 65% in size; note: potency is the fitted concentration of half-maximal effect
Procedure, shortened: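 Percent inhibition of virus-induced caspase-3/7 luminescence (Caspase-Glo), scaled between uninfected cells and Zika-infected cells. hNPCs received compound 1 hr before ZIKV at 2 FFU/cell, with 6 hours infection at 37 C.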

[8] = qHTS assay for measurement of the activity of small molecule inhibitors on Zika virus induced Caspase-3 activity in human astrocytoma cells (AID 1224859);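 note: plate controls were ZIKV-infected untreated cells for no effect and uninfected cells for full effect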
Procedure, shortened: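 Luminescent caspase-3/7 read-out (30 min reagent, room temperature) in human SNB-19 cells infected 6 h with ZIKV (2 FFU/cell) after 1 h compound pre-incubation; Data were normalised to uninfected and infected wells.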

[9] = qHTS Screen of the MIPE 4.0 Collection Against Ewings Sarcoma (RDES) (AID 1259252); note: nearly all actives have a fitted effect of over 35% in size; note: potency is the fitted concentration of half-maximal effect
Procedure, shortened: (§2)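 Log-phase cells in RPMI with 5% FBS attached for 4 h, then received compounds as a titration for 48 h at 37C, 5% CO2. Viability was read by CellTiter-Glo luminescence and normalized to DMSO and no-cell wells.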

[10] = qHTS Screen of the MIPE 4.0 Collection Against Ewings Sarcoma (TC71) (AID 1259253); note: nearly all actives have a fitted effect of over 40% in size; note: potency is the fitted concentration of half-maximal effect
Procedure, shortened: as §2

[11] = qHTS Screen of the MIPE 4.0 Collection Against Ewings Sarcoma (EW8) (AID 1259255); note: nearly all actives have a fitted effect of over 35% in size; note: potency is the fitted concentration of half-maximal effect;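 for viability: 100% = DMSO-treated cells and 0% = medium-only wells without cells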
Procedure, shortened: as §2

[12] = qHTS Screen of the MIPE 4.0 Collection Against Ewings Sarcoma (TC32) (AID 1259256); note: nearly all actives have a fitted effect of over 45% in size; note: potency is the fitted concentration of half-maximal effect
Procedure, shortened: as §2

[13] = qHTS profiling for inhibitors of Plasmodium falciparum (3D7) proliferation (AID 743322; call rule not given here;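 note: infected erythrocytes exposed to compound for 72 h before lysis; 100% = DMSO vehicle wells and 0% = 0.29 µM artemisinin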); settings: P. falciparum 3D7 proliferation; at 28.7 µM (top of the series)
Procedure, shortened: as §1

[14] = qHTS profiling for inhibitors of Plasmodium falciparum (DD2) proliferation (AID 743323; call rule not given here); settings: lower = more inhibition; at 28.7 µM (top of the series)
Procedure, shortened: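 Parasite DNA quantified by SYBR Green fluorescence (ex 485, em 535 nm) after saponin/Triton lysis and overnight dark incubation. Cultures: 0.3% parasitemia, 2.5% hematocrit, 72 h, 37 C; data scaled between DMSO and 0.29 uM artemisinin.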

[15] = Identifying Small Molecule Inhibitors of Pancreatic Cancer Stem Cells (SN12C, Adherent) (AID 1259358);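 note: cell survival measured after 48 h of compound exposure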; note: potency is the fitted concentration of half-maximal effect
Procedure, shortened: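 Spheroids grown 14 days in stem cell media on hydrogel-coated nonadherent plates; 2D lines seeded directly. Compounds added after 4 h attachment, 48 h at 37C, 5% CO2; CellTiter-Glo luminescence normalized to DMSO (no inhibition) and no-cell wells (full inhibition).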

[16] = qHTS profiling for inhibitors of Plasmodium falciparum (HB3) proliferation (AID 743324); settings: Plasmodium falciparum HB3 blood-stage proliferation; at 28.7 µM (top of the series);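 note: 100% = DMSO vehicle wells and 0% = artemisinin-treated control wells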
Procedure, shortened: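 SYBR Green fluorescence (485 ex/535 em) of lysed cultures, incubated overnight at room temperature in the dark, quantifies parasite DNA. Infected erythrocytes at 0.3% parasitemia and 2.5% hematocrit were exposed 72 h; values normalized to DMSO and 0.29 uM artemisinin controls.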

[17] = Identifying Small Molecule Inhibitors of Pancreatic Cancer Stem Cells (Panc1, Spheroid) (AID 1259359);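 note: potency is the fitted concentration of half-maximal effect; compound exposure lasted 48 h before reading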
Procedure, shortened: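 Spheroids grown 14 days in stem cell media on nonadherent hydrogel before screening; cells attached 4 h, then compound exposure 48 h at 37C, 5% CO2. CellTiter-Glo luminescence normalized to DMSO (no inhibition) and no-cell wells (full inhibition).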

Row | Compound | parasite growth, % of DMSO control [1] [%] | parasite growth remaining, % of DMSO control (lower = more inhibition) [2] [%] | parasite growth, % of control (lower = inhibition) [3] [%] | growth, % of control [4] [%] | cell viability, % of control (lower = more cytotoxic) [5] [%] | viability (% of control) [6] [%] | Potency [7] | Potency [8] | Potency [9] | Potency [10] | Potency [11] | Potency [12] | remaining parasite growth % (stronger effect = lower value) [13] [%] | activity, percent of control [14] [%] | Potency [15] | remaining proliferation (% of control), lower = more inhibition [16] [%] | Potency [17]
1 | Cn1cc(-c2ccncc2)c(-c2ccc(OCc3ccc4ccccc4n3)cc2)n1 | 83.3 | 98.3 | 82.2 | 65.2 | 56.4 | 38.2 | inactive | inactive | 16.6 µM (active) | 16.6 µM (active) | 20.9 µM (active) | 16.6 µM (active) |  |  |  |  | 
2 | Cc1ccc(NC(=O)C2(c3ccc4c(c3)OC(F)(F)O4)CC2)nc1-c1cccc(C(=O)O)c1 | 7.25 | 6.69 | 7.61 | 5.22 | 8.23 | 6.82 | inactive | inactive | 0.0526 µM (active) | 0.0372 µM (active) | 0.0469 µM (active) | 0.0526 µM (active) |  |  |  |  | 
3 | CC(=O)SC[C@@H](C)C(=O)N1CCC[C@H]1C(=O)N[C@@H](Cc1ccccc1)C(=O)O | 100 | 102 |  | 111 | 132 | 123 | inactive | inactive | inactive | inactive | inactive | inactive | 106 | 103 | inactive |  | 
4 | COc1cc2c(Nc3ccc(NC(=O)c4ccccc4)cc3)ncnc2cc1OCCCN1CCOCC1 | 10.3 |  | 30 | 8.34 | 4.68 | 2.4 | inactive | inactive | 23.5 µM (active) | 16.6 µM (active) | 1.05 µM (active) | 3.32 µM (active) | 2.34 | 15.5 |  | 3.78 | 
5 | CCCCN1CCC(CNC(=O)c2c3n(c4ccccc24)CCCO3)CC1 | 25.9 |  |  |  | 110 | 9.06 | inactive | inactive | 8.33 µM (active) | 9.35 µM (active) | 14.8 µM (active) | 13.2 µM (active) |  |  | inactive |  | 
6 | CCN1CCN(Cc2ccc(-c3cc4c(N[C@H](C)c5ccccc5)ncnc4[nH]3)cc2)CC1 |  |  |  | 8.9 | 42.9 | 6.05 | inactive | inactive | inactive | 0.0053 µM (active) | 0.0332 µM (active) | 0.0148 µM (active) | -0.0025 | 1.84 | 23.5 µM (active) | 0.0196 | 
7 | Nc1nc(-c2nn(Cc3ccccc3F)c3ncccc23)nc(N)c1N1CCOCC1 | 28.3 |  |  |  | 199 | 101 | inactive | inactive | inactive | inactive | inactive | inactive |  |  | inactive |  | 
8 | CCN1CCN(CC(=O)Nc2ccc(-c3cccc4c(=O)cc(N5CCOCC5)oc34)c3sc4ccccc4c23)CC1 |  |  | 16.5 | 7.23 | 1.44 | 2.53 | inactive | inactive | 8.33 µM (active) | 6.62 µM (active) | 16.6 µM (active) | 1.32 µM (active) | -0.258 | 0.865 |  | 0.111 | 16.6 µM (active)
9 | Cc1ccc(C(=O)Nc2cccc(C(F)(F)F)c2)cc1-c1ccc2nc(NCCN3CCOCC3)ncc2c1 | 6.03 | 7.55 | 22.9 | 8.15 | 11.1 | 5.9 | inactive | inactive | 14.8 µM (active) | 14.8 µM (active) | 14.8 µM (active) | 11.8 µM (active) | -2.64 | 0.812 |  | -1.12 | 
10 | O=c1[nH]nc(Sc2ncc([N+](=O)[O-])s2)n1-c1ccc2c(c1)OCCO2 | 59.7 | 64.7 | 60.1 | 62.4 | 3.22 | 2.62 | 23.5 µM (active) | inactive | 7.43 µM (active) | 6.62 µM (active) | 2.96 µM (active) | 2.96 µM (active) | 21 | 65.9 |  | 3.82 | 5.26 µM (active)
11 | C=C1C(=CC=C2CCC[C@]3(C)[C@@H]([C@H](C)C=C[C@H](C)C(C)C)CC[C@@H]23)C[C@@H](O)C[C@@H]1O | 6.24 | 7.23 |  | 9.22 | 104 | 5.8 | inactive | inactive | 0.332 µM (active) | 0.743 µM (active) | 2.35 µM (active) | 0.833 µM (active) | 88.6 | 102 |  | 92.2 | 
12 | COc1cc2nccc(Oc3ccc(NC(=O)C4(C(=O)Nc5ccc(F)cc5)CC4)cc3)c2cc1OC |  |  | 7.46 | 2.54 | 5.49 | 5.29 | inactive | inactive | 1.32 µM (active) | 2.35 µM (active) | 1.05 µM (active) | 1.66 µM (active) | 3.02 | 14.8 |  |  | 
13 | COc1ccc(-c2cc3c(C)nc(N)nc3n(C3CCC(OCCO)CC3)c2=O)cn1 (stereo not drawn) | 5.2 | 7.58 | 7.09 | 3.04 | 9.04 | 3.91 | inactive | inactive | 0.118 µM (active) | 0.0743 µM (active) | 0.0662 µM (active) | 0.0264 µM (active) |  |  |  |  | 
14 | Cc1cccc(C=NNc2cc(N3CCOCC3)nc(OCCc3ccccn3)n2)c1 | 5.56 |  | 11.8 | 4.79 | 60.1 | 63.7 | inactive | inactive | 18.7 µM (active) | 16.6 µM (active) | 16.6 µM (active) | 5.26 µM (active) | 3.29 | 8.46 |  | 1.85 | 23.5 µM (active)
